# Screens (PubChem)
# Compounds with a hit are over-represented: about 9.4% of the library has one in this group of screens.
# Pf growth 96h – P. falciparum growth inhibition at 96 hours; AID 504834; P. falciparum luciferase reporter growth, 96 h; 6.9% of 320,000 active; Potency, µM (doses to about 28.7 µM), inactives show at the highest dose activity change, negative = inhibition, actives largely listed as inhibitors; note: % is set by controls: 0 for no effect and ±100 for the full control effect
#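 Compounds incubated with erythrocytes infected by luciferase-expressing P. falciparum (2% hematocrit, 0.05% parasitemia final) for 96 hours, 37 C in 5% CO2. Growth inhibition scored as decreased luciferase luminescence.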
# AMA1-RON2 inh – AMA1-RON2 (P. falciparum) interaction inhibition; Potency, µM (doses to about 58.2 µM), for the others: at the top dose activity change, negative = inhibition, actives largely listed as inhibitors; AlphaScreen AMA1-biotinylated RON2 peptide binding; 0.2% of 360,000 active;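 note: 0% = vehicle wells and -100% = peptide control; nearly all actives have a fitted effect of over 45% in size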
#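 AMA1 (3D7) with his tag at 25 nM final met compounds first, then biotinylated RON2 peptide at 25 nM; detection used donor plus acceptor beads, 10 µg/mL apiece, read by AlphaScreen after 30 min at room temperature.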
# SARS PLP yeast – blocks SARS-CoV papain-like protease in a yeast assay; S. cerevisiae expressing SARS-CoV PLpro, growth rescue; Potency, µM (series often up to 32.9 µM), for inactives: at the highest dose activity, positive = growth rescue, hits mostly activators; 0.19% of 330,000 active; AID 485353; calls by dose curve; note: 0% is about no effect; nearly all actives have a fitted effect of over 55% in size
# Pf growth 48h – inhibits P. falciparum growth in the first generation, 48 h; Potency, µM (titrated, usually from 28.7 µM), for the others: at the top dose activity change, negative = inhibition, actives largely listed as inhibitors; 5.9% of 310,000 active; P. falciparum luciferase growth in erythrocytes, 48 h; AID 504832; note: % is set by controls: 0 for no effect and ±100 for the full control effect
#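 Here the parasites carry a stable luciferase gene and grow inside erythrocytes in Albumax-based RPMI medium with compound for one erythrocytic cycle. Activity is scored as loss of luminescent signal.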
# An asterisk follows results filed as active; ? = inconclusive; · = no result shown; ! = not confirmed by another sample; [ ] = dose if it differs, or a comment. Unless noted, calls come from the whole dose curve; as a rule, active = well fitted curve in the direction sought with a large enough effect; inconclusive = small, poorly fitted or top-dose-only effect, or another doubt; inactive = no such curve, though single readings can be large; an effect the other way counts as inactive or inconclusive. Potency is the fitted concentration of half-maximal effect.
SMILES,Pf growth 96h,AMA1-RON2 inh,SARS PLP yeast,Pf growth 48h
CC(C)c1ccc(/C=C(\c2nc3ccccc3[nH]2)S(=O)(=O)c2ccccc2)cc1,2.3µM*,-22%,-3%,5.9µM*
CC(C)(C)c1ccc(OCCOc2ccc(C(C)(C)C)cc2NC=O)c(NC=O)c1,2.6µM*,-3%,-1%,10µM*
C/C(=N\NC(=O)C1CC1)c1ccc(Cl)c(Cl)c1,4.1µM*,12%,-5%,·
CC1CC2(O)c3nonc3CCC2N1O (configuration not stated),74%,11%,-13%,21%
COc1cc([C@@H]2c3cc4c(cc3[C@H](O)[C@H]3COC(=O)[C@H]23)OCO4)cc(OC)c1OC,1.1µM*,2%,0%,15µM*
COc1cc(N=Nc2cccc(S(N)(=O)=O)c2)c2ccccc2c1N,2.9µM*,-25%,-2%,4.1µM*
CN(C(=O)c1ccc(NC(=O)Cc2cccc(NC(=O)C3CCN(C(=O)CCc4ccccc4)CC3)c2)cc1)C1CCCC1,1.9µM*,-8%,1%,9.3µM*
Cc1cccc(CSCC(=O)NCc2ccc(S(N)(=O)=O)cc2)c1,5%,-8%,-1%,9%
CCN1C(=O)N[C@@H](c2cccc(C(F)(F)F)c2)C(C(C)=O)=C1C,·,7%,·,·
Cc1ccccc1OCCCSc1nc2ccccc2[nH]1,10µM*,14%,-109%,7%
CCc1cc(-c2n[nH]c(C)c2-c2nc3ccccc3s2)c(O)cc1OCC(=O)NN,17%,38%,2%,5.2µM*
COCCNC(=O)Cn1nc(-c2ccccc2OC)ccc1=O,66%,3%,-2%,10%
CSCCC(NC(=O)c1cccc([N+](=O)[O-])c1)c1nc2ccccc2[nH]1 (configuration not stated),?,9%,-8%,?
O=C(NCc1ccc2c(c1)OCO2)NC12CC3CC(CC(C3)C1)C2,-14%,-6%,-3%,?
Cc1nc(NC(=O)c2ccco2)sc1-c1csc(Nc2ccc(Cl)cc2Cl)n1,8.3µM*,21%,-18%,?
CN1CCN(c2cc(N3CCN(C(=O)c4ccco4)CC3)c3c4c(onc24)-c2ccccc2C3=O)CC1,45%,18µM*,-5%,?
O=C(Nc1ccc(F)cc1)N1CCC(c2nc3c(nnn3Cc3cccc(Cl)c3)c(=O)[nH]2)CC1,319%,-7%,4%,?
COC(=O)c1[nH]c2ccc(Br)cc2c1NC(=O)CN1CCCc2ccccc21,10µM*,0%,-14%,?
C=C1C(=O)O[C@H]2[C@H]1[C@@H](O)CC(=C)[C@@H]1CC(=O)[C@@H](C)[C@H]21,?,-2%,0%,?
O=C(CSc1nnc(-c2cccs2)o1)Nc1cccc(S(=O)(=O)N2CCCCC2)c1,15µM*,0%,6%,?
COC(=O)c1cnn(-c2ccccc2)c1C(OC)OC,-13%,-18%,1%,1%
CC(C)CNC(=S)NC1CC2CCCC(C1)N2Cc1ccco1 (configuration not stated),12µM*,-5%,1%,-17%
COc1ccc(Cn2c(O)c(/C=N/NC(=O)c3ccncc3)c(=O)[nH]c2=O)cc1,19%,44%,10%,13%
COc1cc2c(cc1OC)C1O[C@](c3ccsc3)(C2)OC2=C1C(=O)OC1(CCCCC1)C2,1.3µM*,·,-4%[6.58 µM],?
[O-][N+]1=c2ccc(Nc3ccccc3)cc2=NC12CCCCC2,·,?,-26%,9.3µM*
SMILES,Pf growth 96h,AMA1-RON2 inh,SARS PLP yeast,Pf growth 48h
Cc1ccccc1Oc1nc2c(C)cccn2c(=O)c1/C=C(\C#N)C(=O)NC1CCS(=O)(=O)C1 (configuration not stated),12µM*,-1%,-1%,5.9µM*
COc1ccc(NC(=O)c2cc3sccc3n2Cc2ccc(F)cc2)cc1OC,-17%,-19%,4%,?
CC(C)N(C(=O)CSc1nnc(CNc2ccc(F)cc2)o1)C(C)C,15%,4%,6%,-18%
CCC(Sc1ncccc1C(=O)OCCN1CCCC1=O)C(=O)NCc1ccco1 (configuration not stated),?,4%,12%,?
O=[N+]([O-])c1ccc(-c2ccc(/C=N/Nc3nc(N4CCCC4)nc(N4CCCC4)n3)o2)cc1,?,-10%,0%,?
Nn1c(SCC(=O)NCc2ccc3c(c2)OCO3)nnc1C(F)(F)F,·,-1%,7%,·
CCN1C(=O)[C@H]2[C@@H](c3ccc(-c4cccc(Cl)c4)cc3)N[C@@](Cc3ccccc3)(C(=O)OC)[C@H]2C1=O,4.7µM*,-14%,-14%,4.7µM*
COc1ccccc1C(=O)NCCC(=O)Nc1ccc(S(=O)(=O)N2CC(C)CC(C)C2)cc1 (configuration not stated),15µM*,9%,-2%,?
O=C(O)c1ccc(N=c2oc3cc(O)ccc3cc2C(=O)NCc2ccccc2)cc1,?,-2%,-23%,-28%
COc1ccc(-n2c(SCC(=O)Nc3nccs3)nnc2-c2ccoc2C)cc1,?,12%,-12%,·
CSCCC(NS(=O)(=O)c1ccc(C)cc1)C(=O)NC1CCCCCC1 (configuration not stated),?,-5%,-12%,9.3µM*
Cc1ccc(N(CC(=O)N2CC(=O)Nc3ccccc32)S(=O)(=O)c2ccc3c(c2)OCCO3)cc1,?,0%,-19%,12µM*
CCC(CC)NC(=O)CON=C1c2ccccc2-c2ccccc21,13µM*,0%,23%,13µM*
COCCCNC(=O)Cn1nc(-c2cccc(OC)c2)ccc1=O,10µM*,2%,0%,8%
COc1ccc(N2CCC(CNC(=S)Nc3cc(C)cc(C)c3)C2)cc1 (configuration not stated),?,6.3µM*,9%,9.3µM*
O=[N+]([O-])c1c(Nc2ccccc2O)cc(Cl)c2nonc12,2%,-2%,-16%,12µM*
CC1CCN(S(=O)(=O)c2ccc3c(c2)oc(=O)n3CC(=O)NCc2ccc3c(c2)OCO3)CC1,?,-4%,-4%,·
COC(=O)c1ccccc1NC(=O)c1cc(-c2ccc(C)cc2)on1,·,16%,?,14%
COc1ccc(NC(=O)c2cc(S(=O)(=O)N3CCc4ccccc43)cn2C)c(OC)c1,0%,-14%,10%,?
CC1N(C)c2cc(NC(=O)c3ccco3)c(P(=O)(Nc3ccc([N+](=O)[O-])cc3)N3CCOCC3)cc2C1(C)C (configuration not stated),9.3µM*,-12%,-2%,5.9µM*
COc1ccccc1C(=O)Nc1ccc(S(=O)(=O)N2CCc3ccccc32)cc1,?,3%,3%,·
CN(c1ccccc1)S(=O)(=O)c1ccc(NC(=O)c2ccccc2)cc1,2%,1%,-9%,-15%
COc1ccc(CNC(=O)CN(C(=O)c2csnn2)c2ccc(C(C)=O)cc2)cc1,0%,12%,0%,10µM*
O=C(O)c1c2c(nc3ccc(F)cc13)CCC2,53%,2%,2%,9%
COCCNC(=O)Cn1nc(-c2ccccc2F)ccc1=O,3.7µM*,7%,6%,16%
Cc1cc[n+](CC[n+]2ccc(C)cc2)cc1,13%,12%,0%,-7%
COC(=O)c1cc(-c2ccc(S(=O)(=O)N3CCCCC3)cc2)c(C(F)(F)F)s1,?,31%,0%,12µM*
O=C1C(=O)c2ccccc2C(O)=C1C1CCC(c2ccc(Cl)cc2)CC1 (configuration not stated),0.0005µM*,-12%,·,0.0006µM*!
